# This is one part of a sample in which the strongest signals are shown more often than they occur.
# B1: LSECtin (Homo sapiens), Q6UXB4 (protein)
# chain: MDTTRYSKWGGSSEEVPGGPWGRWVHWSRRPLFLALAVLVTTVLWAVILSILLSKASTERAALLDGHDLLRTNASKQTAALGALKEEVGDCHSCCSGTQAQLQTTRAELGEAQAKLMEQESALRELRERVTQGLAEAGRGREDVRTELFRALEAVRLQNNSCEPCPTSWLSFEGSCYFFSVPKTTWAAAQDHCADASAHLVIVGGLDEQGFLTRNTRGRGYWLGLRAVRHLGKVQGYQWVDGVSLSFSHWNQGEPNDAWGRENCVMMLHTGLWNDAPCDSEKDGWICEKRHNC
# Experiments:
# Test in all cases: glycan array binding signal (z-score within array); higher = stronger binding
# Conditions in all cases: glycan notation: IUPAC condensed, linker removed
# [1] = biological target: Glc(a1-6)Glc(a1-6)Glc
# Summary of the method: (§1)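 Glycan array data came from 3228 arrays in the Consortium for Functional Glycomics database, and only arrays with an available protein sequence were kept. Glycan names were put into IUPAC-condensed notation, and columns mapping to the same glycan were averaged. The binding signal is a within-array Z-score, averaged across arrays of one protein sequence run at different concentrations or buffers and across linkers. A negative Z-score can be read as non-binding.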
# [2] = biological target: GlcNAc(a1-4)Gal(b1-4)GalNAc
# Summary of the method: as §1
# [3] = biological target: GlcNAc(b1-2)Man(a1-3)[GlcNAc(b1-2)Man(a1-6)]Man(b1-4)GlcNAc(b1-4)GlcNAc
# Summary of the method: as §1
# [4] = biological target: GlcNAc(b1-2)Man(a1-3)[GlcNAc(b1-4)][GlcNAc(b1-2)Man(a1-6)]Man(b1-4)GlcNAc(b1-4)GlcNAc
# Summary of the method: as §1
# [5] = biological target: GlcNAc(b1-2)Man(a1-3)[GlcNAc(b1-4)][GlcNAc(b1-2)Man(a1-6)]Man(b1-4)GlcNAc(b1-4)[Fuc(a1-6)]GlcNAc
# Summary of the method: as §1
# [6] = biological target: GlcNAc(b1-2)[GlcNAc(b1-4)]Man(a1-3)[GlcNAc(b1-2)Man(a1-6)]Man(b1-4)GlcNAc(b1-4)GlcNAc
# Summary of the method: as §1
# [7] = biological target: GlcNAc(b1-2)[GlcNAc(b1-6)]Man(a1-6)[GlcNAc(b1-2)Man(a1-3)]Man(b1-4)GlcNAc(b1-4)GlcNAc
# Summary of the method: as §1
# [8] = biological target: GlcNAc(b1-2)[GlcNAc(b1-6)]Man(a1-6)[GlcNAc(b1-2)Man(a1-3)]Man(b1-4)GlcNAc(b1-4)[Fuc(a1-6)]GlcNAc
# Summary of the method: as §1
# [9] = biological target: GlcNAc(b1-3)Gal(b1-4)Glc
# Summary of the method: as §1
# [10] = biological target: GlcNAc(b1-3)Gal(b1-4)GlcNAc(b1-3)[GlcNAc(b1-3)Gal(b1-4)GlcNAc(b1-3)]GalNAc
# Summary of the method: as §1
# [11] = biological target: Kdn(a2-6)Gal(b1-4)GlcNAc
# Summary of the method: as §1
# [12] = biological target: Neu5Ac(a2-3)Gal(b1-3)GalNAc(b1-4)[Neu5Ac(a2-3)]Gal(b1-4)Glc
# Summary of the method: as §1
# [13] = biological target: Neu5Ac(a2-3)Gal(b1-3)[Fuc(a1-4)]GlcNAc
# Summary of the method: as §1
# [14] = biological target: Neu5Ac(a2-3)Gal(b1-4)GlcNAc(b1-2)Man(a1-3)[GlcNAc(b1-4)][Neu5Ac(a2-3)Gal(b1-4)GlcNAc(b1-2)Man(a1-6)]Man(b1-4)GlcNAc(b1-4)GlcNAc
# Summary of the method: as §1
# [15] = biological target: Neu5Ac(a2-3)Gal(b1-4)[Fuc(a1-3)]GlcNAc(b1-3)GalNAc
# Summary of the method: as §1
# [16] = biological target: Neu5Ac(a2-3)GalNAc(b1-4)GlcNAc
# Summary of the method: as §1
# [17] = biological target: Neu5Ac(a2-6)Gal(b1-4)GlcNAc(b1-2)Man(a1-3)[GlcNAc(b1-2)Man(a1-6)]Man(b1-4)GlcNAc(b1-4)GlcNAc
# Summary of the method: as §1
# [18] = biological target: Neu5Ac(a2-6)Gal(b1-4)GlcNAc(b1-2)Man(a1-6)[GlcNAc(b1-2)Man(a1-3)]Man(b1-4)GlcNAc(b1-4)GlcNAc
# Summary of the method: as §1
# [19] = biological target: Neu5Ac(a2-6)Gal(b1-4)GlcNAc(b1-2)[Neu5Ac(a2-6)Gal(b1-4)GlcNAc(b1-4)]Man(a1-3)[GlcNAc(b1-4)][Neu5Ac(a2-6)Gal(b1-4)GlcNAc(b1-2)[Neu5Ac(a2-6)Gal(b1-4)GlcNAc(b1-6)]Man(a1-6)]Man(b1-4)GlcNAc(b1-4)GlcNAc
# Summary of the method: as §1
# [20] = biological target: Neu5Ac(a2-6)Gal(b1-4)GlcNAc(b1-6)[Gal(b1-3)]GalNAc
# Summary of the method: as §1
# [21] = biological target: Neu5Ac(a2-8)Neu5Ac(a2-8)Neu5Ac(a2-3)Gal(b1-4)Glc
# Summary of the method: as §1
# [22] = biological target: Neu5Ac(b2-6)GalNAc
# Summary of the method: as §1
binder,measurement,setting,value
B1,glycan array binding signal (z-score),[1],-0.232
same,glycan array binding signal (z-score),[2],3.23
same,glycan array binding signal (z-score),[3],6.75
same,glycan array binding signal (z-score),[4],6.57
same,glycan array binding signal (z-score),[5],6.3
same,glycan array binding signal (z-score),[6],3.06
same,glycan array binding signal (z-score),[7],7.17
same,glycan array binding signal (z-score),[8],9.94
same,glycan array binding signal (z-score),[9],-0.109
same,glycan array binding signal (z-score),[10],-0.126
same,glycan array binding signal (z-score),[11],-0.149
same,glycan array binding signal (z-score),[12],-0.231
same,glycan array binding signal (z-score),[13],-0.079
same,glycan array binding signal (z-score),[14],-0.14
same,glycan array binding signal (z-score),[15],4.08
same,glycan array binding signal (z-score),[16],-0.22
same,glycan array binding signal (z-score),[17],0.942
same,glycan array binding signal (z-score),[18],5.06
same,glycan array binding signal (z-score),[19],-0.133
same,glycan array binding signal (z-score),[20],-0.137
same,glycan array binding signal (z-score),[21],-0.117
same,glycan array binding signal (z-score),[22],-0.124

# — the supplement of paper PMC8728848
